The record followed here is PubChem BioAssay (Tox21).

Assay [1] in a line: qHTS assay to identify small molecule antagonists of the androgen receptor (AR) signaling pathway using the MDA cell line in the presence of 0.5 nM R1881 - cell viability counter screen (AID 1259242). Also: nearly all actives have a fitted effect of over 45% in size. An outline of the steps:
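Human breast carcinoma MDA-kb2 cells, cultured without CO2, receive compounds alongside 0.5 nM (final) R1881 agonist. After 16 hr at 37C, viability is taken as live-cell protease signal.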
A general note: Quantitative high-throughput screening tests each substance at several concentrations.

Assay [2] addresses Estrogen receptor (Homo sapiens) (UniProt P03372). Briefly: qHTS assay to identify small molecule antagonists of the estrogen receptor alpha (ER-alpha) signaling pathway using the BG1 cell line in the presence of 0.1 nM 17-beta-estradiol (AID 1259244). Also: nearly all actives have a fitted effect of over 50% in size. The method in brief: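 Seeding of stripped-serum-adapted VM7Luc4E2 cells, 24 h attachment, compound transfer, then 0.1 nM final 17beta-estradiol; after 22 h incubation, ONE-Glo reagent and luminescence reading.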

Assay [3] can be described thus: qHTS assay to identify small molecule HDAC inhibitors (AID 1259364).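 Also: wild-type HCT-116 cells with endogenous class I/II HDAC activity; top concentration of the series differs between compounds; nearly all actives have a fitted effect of over 45% in size.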 An outline of the steps: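 After a 2 hr compound incubation (37C, 5% CO2), HCT-116 cells seeded at 1,500/well the day before received HDAC-Glo reagent; signal read as luminescence after 30 min at room temperature.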
Assay [4] is described as follows: qHTS assay to identify small molecule HDAC inhibitors - cell viability counter screen (AID 1259365). Also: series mostly up to about 92 µM; nearly all actives have a fitted effect of over 50% in size. The method in brief: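 HCT-116 wild-type, overnight attachment; 2hr drug exposure, 37C; CellTiter-Glo luminescent ATP readout after 30min RT.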
Assay [5] is described as follows: qHTS assay to identify small molecule agonists of the sonic hedgehog signaling (Shh) pathway - cell viability counter screen (AID 1259366). Also: nearly all actives have a fitted effect of over 50% in size. The method in brief:
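Compounds in DMSO were pin-transferred onto 3T3 Gli1-Luc cells that had settled 4hr; plates then stood 24hr at 37C and 5% CO2. One hour before the end, CellTiter-Fluor was added and fluorescence recorded.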

A short description of assay [6]: qHTS assay to identify small molecule antagonists of the sonic hedgehog signaling (Shh) pathway - cell viability counter screen (AID 1259367). Also: nearly all actives have a fitted effect of over 55% in size. The method in brief:
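Tox21 library chemicals were tested on a Gli1-Luc NIH/3T3 clone (2,000 cells/well) stimulated by conditioned medium; viability was quantified as fluorescence from CellTiter-Fluor reagent added at 23 hr.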

A short description of assay [7]: qHTS assay to identify small molecule agonists of the sonic hedgehog signaling (Shh) pathway (AID 1259368; calls by dose curve; also: nearly all actives have a fitted effect of over 15% in size; also: potency is read from the fitted curve at half-maximal effect). An outline of the steps:
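Stable NIH/3T3 Gli1-Luc reporter clone; 24 hr cpd exposure after a 4 hr settling period; luminescence endpoint.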

Assay [8] in a line: qHTS assay to identify small molecule antagonists of the sonic hedgehog signaling (Shh) pathway (AID 1259369; calls by dose curve; also: nearly all actives have a fitted effect of over 45% in size; also: potency is read from the fitted curve at half-maximal effect). The method in brief:
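Gli1 transcriptional reporter (firefly Luc) in NIH/3T3 background, conditioned-medium activated. 24hr exposure, luminescence endpoint.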

Assay [9] addresses Estrogen receptor beta (Homo sapiens) (UniProt Q92731). Put plainly: qHTS assay to identify small molecule agonists of the estrogen receptor beta (ER-beta) signaling pathway (AID 1259377; active = well fitted activation curve with a large enough effect in the signal ratio in the repeat runs, not every such curve was filed as active; the % refers to the signal ratio). An outline of the steps:
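qHTS in ER-beta-UAS-bla HEK293T cells: 6 hr settling, then 16 hr compound at 37C, then LiveBLAzer substrate 2 h at RT before fluorescence reading.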

Assay [10] can be described thus: qHTS assay to identify small molecule agonists of the estrogen receptor beta (ER-beta) signaling pathway - cell viability counter screen (AID 1259380). Also: nearly all actives have a fitted effect of over 30% in size. Also: potency is read from the fitted curve at half-maximal effect. The method in brief: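 In this qHTS counter screen, HEK293T cells carrying an ER-beta/UAS beta-lactamase reporter, grown in 2% charcoal-stripped FBS, received compound for 16 hr; ATP-based CellTiter-Glo luminescence was then read after 30 min at room temperature.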

Assay [11] in a line: qHTS assay to identify small molecule antagonists of the estrogen receptor beta (ER-beta) signaling pathway - cell viability counter screen (AID 1259382).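 Also: HEK293T cells carrying ER-beta-UAS-bla reporter stimulated with estradiol; series mostly up to about 92 µM; nearly all actives have a fitted effect of over 55% in size.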 The method in brief: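 HEK293T ER-beta-UAS-bla, 2% charcoal-stripped FBS; compounds + 1nM E2 16 hr 37C; CellTiter-Glo luminescence, 30 min RT.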
Assay [12] addresses Estrogen receptor (Homo sapiens) (UniProt P03372). Put plainly: qHTS assay to identify small molecule agonists of the estrogen receptor alpha (ER-alpha) signaling pathway in the presence of an antagonist (AID 1259383; calls by dose curve; also: top concentration of the series differs between compounds; nearly all actives have a fitted effect of over 15% in size). An outline of the steps:
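ER-alpha agonism measured under antagonist challenge: 10.0nM ICI-182,780 (final) plus compound, 15 concentrations, 22hr, VM7Luc4E2 ERE-luciferase cells. Read by luminescence.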

Assay [13] is described as follows: qHTS assay to identify small molecule agonists or antagonists of the thyroid stimulating hormone receptor (TSHR) signaling pathway - wild type cell line counter screen (AID 1259384; calls by dose curve). An outline of the steps: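 Wild-type Hek293 cells, 800/well, 18 h at 37C, then compound with Ro20-1724 for 30 min RT. cAMP by HTRF (cAMP-d2/anti-cAMP cryptate), 1 h RT, fluorescence read. 15 concentrations, triplicates.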

For assay [14], the target named is Thyrotropin receptor (Homo sapiens) (UniProt P16473). Briefly: qHTS assay to identify small molecule antagonists of the thyroid stimulating hormone receptor (TSHR) signaling pathway (AID 1259385; calls by dose curve; also: nearly all actives have a fitted effect of over 20% in size). An outline of the steps: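 TSHR-HEK293 cells (800/well) plated 18 h, then compounds with Ro20-1724 and TSH at 1.5 ng/mL final, 30 min at room temperature. cAMP quantified by HTRF (cAMP-d2/anti-cAMP-cryptate, 1 h); 15 concentrations in triplicate.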

Assay [15] can be described thus: qHTS assay to identify small molecule antagonists of the estrogen receptor alpha (ER-alpha) signaling pathway using the BG1 cell line in the presence of 0.1 nM 17-beta-estradiol - cell viability counter screen (AID 1259241). Also: nearly all actives have a fitted effect of over 40% in size. An outline of the steps: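 Following 5 days in phenol red-free medium with charcoal-stripped serum, VM7Luc4E2 cells received test compounds alongside 0.1 nM 17beta-estradiol (final) at 37C for 22 hr. Live cells were then quantified via protease-substrate fluorescence.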

Assay [16] is described as follows: qHTS assay to identify small molecule agonists of the androgen receptor (AR) signaling pathway in the presence of an antagonist - cell viability counter screen (AID 1259379). Also: nearly all actives have a fitted effect of over 25% in size. Also: potency is read from the fitted curve at half-maximal effect. An outline of the steps: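 Counter screen for cell viability run in parallel with the AR agonist-mode luciferase assay. MDA-kb2 cells were co-treated with nilutamide (3.0uM final) and compounds, then incubated 16 hr at 37C, and CellTiter-Fluor fluorescence was measured.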

A short description of assay [17]: qHTS assay to identify small molecule agonists of the estrogen receptor alpha (ER-alpha) signaling pathway in the presence of an antagonist - cell viability counter screen (AID 1259386).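 Also: cells exposed to compounds for 22 h at 37 °C before the viability read; nearly all actives have a fitted effect of over 30% in size.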 Also: potency is read from the fitted curve at half-maximal effect. An outline of the steps: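 Steps: 5-day stripped-FBS culture; seed and incubate 24hr; add ICI-182,780 (10.0nM final); pin 15-point compound titration; incubate 22hr at 37C; add CellTiter-Fluor at 21hr; read fluorescence.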

Unmarked numbers belong to inactive results. Inconclusive results are not listed. The source made the active and inactive calls. Unless noted, calls follow the shape of the dose curve; as a rule, active = well fitted curve in the direction sought with a large enough effect in the repeat runs; inconclusive = weak or mixed curves; inactive = no such curve, though single readings can be large; an effect the other way counts as inactive or inconclusive.

Estrogen receptor (Homo sapiens), sequence (P03372 whole entry, looked up): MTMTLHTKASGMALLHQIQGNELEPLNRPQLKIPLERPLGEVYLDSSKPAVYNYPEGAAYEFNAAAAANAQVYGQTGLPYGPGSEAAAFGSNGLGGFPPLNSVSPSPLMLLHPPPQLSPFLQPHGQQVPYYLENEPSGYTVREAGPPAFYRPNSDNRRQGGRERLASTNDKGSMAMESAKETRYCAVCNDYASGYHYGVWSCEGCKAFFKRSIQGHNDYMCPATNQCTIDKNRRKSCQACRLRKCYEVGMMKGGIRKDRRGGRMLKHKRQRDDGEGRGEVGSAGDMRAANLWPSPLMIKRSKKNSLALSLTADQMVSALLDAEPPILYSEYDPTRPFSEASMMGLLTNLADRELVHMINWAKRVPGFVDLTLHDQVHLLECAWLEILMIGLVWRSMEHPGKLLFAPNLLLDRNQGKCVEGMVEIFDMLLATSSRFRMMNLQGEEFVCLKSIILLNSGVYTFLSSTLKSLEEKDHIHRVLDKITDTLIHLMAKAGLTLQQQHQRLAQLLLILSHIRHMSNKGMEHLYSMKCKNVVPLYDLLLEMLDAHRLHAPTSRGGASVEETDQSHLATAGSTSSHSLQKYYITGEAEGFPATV
Estrogen receptor beta (Homo sapiens), sequence (Q92731 whole entry, looked up): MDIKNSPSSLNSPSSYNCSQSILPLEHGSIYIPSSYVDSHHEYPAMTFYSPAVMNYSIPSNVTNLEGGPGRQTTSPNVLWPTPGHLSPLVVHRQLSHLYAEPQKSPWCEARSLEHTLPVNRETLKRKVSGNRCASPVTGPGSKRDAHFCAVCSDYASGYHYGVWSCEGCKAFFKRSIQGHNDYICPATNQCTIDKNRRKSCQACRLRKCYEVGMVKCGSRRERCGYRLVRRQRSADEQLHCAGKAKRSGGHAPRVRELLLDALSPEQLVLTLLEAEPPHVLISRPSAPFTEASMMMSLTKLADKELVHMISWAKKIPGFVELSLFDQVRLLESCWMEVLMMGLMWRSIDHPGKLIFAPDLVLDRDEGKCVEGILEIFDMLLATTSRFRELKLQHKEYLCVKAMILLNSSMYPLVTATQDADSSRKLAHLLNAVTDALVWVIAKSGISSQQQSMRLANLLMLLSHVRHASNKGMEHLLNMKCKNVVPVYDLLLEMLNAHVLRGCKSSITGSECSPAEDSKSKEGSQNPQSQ
Thyrotropin receptor (Homo sapiens), sequence (P16473 whole entry, looked up): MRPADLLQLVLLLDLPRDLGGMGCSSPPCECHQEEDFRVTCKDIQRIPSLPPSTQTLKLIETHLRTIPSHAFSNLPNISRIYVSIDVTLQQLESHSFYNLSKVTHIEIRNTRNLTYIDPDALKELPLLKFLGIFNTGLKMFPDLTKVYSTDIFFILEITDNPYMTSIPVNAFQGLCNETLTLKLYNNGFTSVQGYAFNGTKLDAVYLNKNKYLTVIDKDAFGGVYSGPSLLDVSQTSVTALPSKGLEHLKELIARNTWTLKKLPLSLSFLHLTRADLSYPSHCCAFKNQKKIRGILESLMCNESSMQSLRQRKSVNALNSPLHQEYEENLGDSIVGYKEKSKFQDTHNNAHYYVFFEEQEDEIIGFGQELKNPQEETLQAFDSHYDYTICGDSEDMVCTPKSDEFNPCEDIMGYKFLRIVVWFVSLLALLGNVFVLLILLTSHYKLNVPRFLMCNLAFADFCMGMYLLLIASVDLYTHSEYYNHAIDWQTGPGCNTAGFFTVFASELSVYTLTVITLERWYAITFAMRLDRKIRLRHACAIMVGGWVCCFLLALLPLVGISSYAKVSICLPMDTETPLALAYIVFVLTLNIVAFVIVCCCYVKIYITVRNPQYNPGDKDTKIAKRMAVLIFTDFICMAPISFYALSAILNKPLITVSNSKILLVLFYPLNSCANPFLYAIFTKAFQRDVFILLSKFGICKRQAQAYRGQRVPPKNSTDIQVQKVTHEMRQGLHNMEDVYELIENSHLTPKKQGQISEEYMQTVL

`COP(=O)(OC)Oc1ccc([N+](=O)[O-])cc1`: the Potency result in [1], in [2], in assay [3], in [4], in [5] and in assay [6] was “inactive” throughout. The Potency entry in assay [7], in [8], in assay [9], in [10], in assay [11] and in assay [12] was “inactive” throughout. The Potency result in [13] and in assay [14] was “inactive” throughout.
With `c1ccc2c(c1)cc1ccc3cccc4ccc2c1c34`, the Potency entry in assay [3], in assay [6], in assay [8], in assay [10], in [11] and in assay [13] was “inactive” throughout. In addition, the Potency entry in assay [14] was “inactive”.
Take `CCOC(=O)CCN(SN(C)C(=O)Oc1cccc2c1OC(C)(C)C2)C(C)C`: the Potency result in [15], in [3], in assay [5], in [6], in assay [7] and in assay [16] was “inactive” throughout. The Potency entry in assay [10], in [11], in assay [12], in assay [13], in assay [14] and in assay [17] was “inactive” each time. In addition, the Potency in assay [8] is 54.5 µM (active).
As to `CN1CCc2cc3c(cc2C1O)OCO3` (configuration not stated), the Potency result in assay [1], in assay [3], in [7], in assay [10] and in assay [11] was “inactive” in each case.
As to `O.O.O.O.O.O.O=S(=O)([O-])[O-].[Ni+2]`, the Potency result in [15], in assay [3], in assay [4], in assay [5], in assay [6] and in [7] was “inactive” in each case. Further, the Potency entry in assay [8], in [16], in assay [10], in [11] and in [17] was “inactive” in each case.
As to `CCOP(=S)(NC(C)C)Oc1ccccc1C(=O)OC(C)C` (configuration not stated), the Potency entry in assay [15], in [3], in assay [4], in assay [5], in [7] and in assay [8] was “inactive” in each case. Besides, the Potency result in assay [9], in assay [12], in assay [13] and in [17] was “inactive” each time. In addition, the Potency in [10] is 3.86 µM (active).
In the case of `O=C(NC(=O)c1c(F)cccc1F)Nc1ccc(Oc2ccc(C(F)(F)F)cc2Cl)cc1F`, the Potency result in assay [3], in [5], in assay [6], in assay [7], in assay [10] and in [11] was “inactive” in each case. In addition, the Potency result in [13] is “inactive”. Also, the results for the Potency in assay [8] and in assay [16] were 6.86 µM (active) and 68.6 µM (active), respectively.
With `CC(C)=CCN1CC[C@@]2(C)c3cc(O)ccc3C[C@@H]1[C@@H]2C`, the Potency result in [1], in assay [2], in assay [3], in [5], in assay [6] and in [7] was “inactive” in each case. Further, the Potency entry in [8], in assay [9], in assay [10], in assay [11], in assay [12] and in assay [13] was “inactive” each time. The Potency entry in assay [14] is “inactive”.
For the compound `CSC1=N[C@@](C)(c2ccccc2)C(=O)N1Nc1ccccc1`, the Potency entry in assay [3], in assay [5], in [6], in [7], in [9] and in assay [11] was “inactive” in each case. Also, the Potency in assay [8] is 2.43 µM (active); in [16], 30.6 µM (active); in assay [17], 54.5 µM (active).
Take `O.O.O.O.O.O.O.O=S(=O)([O-])[O-].[Co+2]`: the Potency entry in [15], in assay [3], in assay [4], in assay [6], in assay [8] and in assay [10] was “inactive” each time. In [11], the Potency result is “inactive”. In assay [7], the Potency was 61.5 µM (active).
With `CCCCn1cc[n+](C)c1.[Cl][Fe-]([Cl])([Cl])[Cl]`, the Potency result in assay [15], in [3], in assay [4], in assay [6], in assay [7] and in assay [8] was “inactive” each time. The Potency entry in assay [10], in [11] and in assay [17] was “inactive” each time.
Consider `O=C1C[C@@H]2OCC=C3CN4CC[C@]56c7ccccc7N1[C@H]5[C@H]2[C@H]3C[C@H]46`, for which the Potency entry in [1], in assay [3], in assay [4], in assay [16], in assay [10] and in assay [11] was “inactive” throughout. In addition, the Potency entry in [13] and in [14] was “inactive” in each case.
